The list is not random: actives were taken first. Their share in the collection is about 0.96%.
A488 fluor: compound autofluorescence in A488 spectral region. compound autofluorescence, A488 spectral region, dye equivalency; Compound Type: qHTS ECL - MLSMR. max dye equivalency, M. 59,000 compounds, 0.1% hits
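Compounds pin-transferred into 100 mM Tris buffer, pH 8.0, incubated 15 min at room temperature, then imaged with 480 nm excitation/540 nm emission filters. Fluorescence converted to Alexa 488 dye-equivalent concentration via an on-plate six-point A488 standard curve.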
Texas Red fluor: compounds fluorescent in Texas Red spectral region | Compound fluorescence, Texas Red channel, 547/618 nm; hits give high values | max dye-equivalent concentration, M | 59,000 compounds, 0.06% hits | AID 587; in the data active = max dye-equivalent concentration above about 10 nM; inconclusive = between about 1.1 nM and that limit
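Pin-transferred compounds and Texas Red standards go into 100 mM Tris buffer, pH 8.0. After 15 min at room temperature, plates are imaged with 547/618 nm filters. Each value is a dye-equivalent concentration derived from the per-plate dye curve.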
Fluorescein autfl: compound autofluorescence in fluorescein spectral region | Compound autofluorescence, 480/540 nm, fluorescein-equivalent; hits give high values | max fluorescein-equivalent concentration, M | 59,000 compounds, 0.91% hits | AID 593; in the data active = max fluorescein-equivalent concentration above about 10 nM; inconclusive = between about 1.1 nM and that limit
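Spectral profiling of library compounds in the fluorescein window (480 nm excitation, 540 nm emission) after 15 min at room temperature in pH 8.0 Tris (100 mM). Values are dye-equivalent concentrations.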
Resorufin fluor: compounds fluorescent in resorufin spectral region. Compound fluorescence, resorufin region 547/598 nm, buffer; hits give high values. max dye-equivalent concentration, M. 59,000 compounds, 0.04% hits. AID 588
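Compounds in 100 mM Tris buffer, pH 8.0, incubated 15 min at room temperature, then read with 547 nm excitation and 598 nm emission filters. Fluorescence was converted to dye-equivalent concentration using an on-plate six-point resorufin standard curve.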
Rhodamine autofl: compound fluoresces in the rhodamine spectral region | Rhodamine-region fluorescence, 547/598 nm, Tris buffer; hits give high values | max dye-equivalent concentration, M | 59,000 compounds, 0.05% hits | AID 594; in the data active = max dye-equivalent concentration above about 11 nM; inconclusive = between about 1.1 nM and that limit
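Compound fluorescence in 100 mM Tris, pH 8.0, read after 15 min at room temperature with 547 nm excitation and 598 nm emission. Output is dye-equivalent concentration from an on-plate rhodamine standard series.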
A647 autofl: compound fluoresces in the A647 spectral region; AID 592; max dye-equivalent concentration, M; Compound fluorescence, A647 channel (570/671 nm), Tris buffer; 59,000 tested, under 10 active;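 note: values scaled relative to a standard on each plate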
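Spectral profiling of library compounds in pH 8.0 Tris: 15 min room-temperature incubation, single ex/em pair (570/671 nm), response normalized to Alexa 647 equivalents.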
* hit, by the source's call; ! = not active in a repeat. Unless noted, the rule behind the calls is not given here.

`COc1ccc(C[C@@H]2C(=O)N[C@H](C)C(=O)N(C)[C@@H]3Cc4ccc(cc4)Oc4cc(ccc4O)C[C@H](C(=O)N[C@@H](C)C(=O)N[C@H](C)C(=O)N2C)N(C)C3=O)cc1` gave A488 fluor inactive, Texas Red fluor inactive, Fluorescein autfl inactive, Resorufin fluor inactive, Rhodamine autofl inactive and A647 autofl 1.38e-08.
O=c1oc2c3c4c(cc2c(C(F)(F)F)c1CCN1CCOCC1)CCCN4CCC3 was read as A488 fluor inconclusive, Texas Red fluor inconclusive, Fluorescein autfl 4.61e-08M*, Resorufin fluor inactive, Rhodamine autofl inactive and A647 autofl 1e-09.
CCOC(=O)C1CCCN(c2nc3ccccc3nc2C(C#N)C(=O)NCc2ccccc2)C1 (centres undefined) was read as A488 fluor 4.98e-08M*, Texas Red fluor inactive, Fluorescein autfl 8.61e-07M*, Resorufin fluor inactive, Rhodamine autofl inactive and A647 autofl 1e-09.
COc1ccc(-c2nc3cnc(OC)nc3n(C3CC3)c2=O)cc1 was read as A488 fluor inactive, Texas Red fluor inactive, Fluorescein autfl inconclusive, Resorufin fluor inactive, Rhodamine autofl inactive and A647 autofl 3.72e-08.
Screening COC(=O)C1=CO[C@@H](C)[C@H]2CN3CCc4c([nH]c5ccccc45)[C@@H]3C[C@H]12 returned A488 fluor inactive, Texas Red fluor inactive, Fluorescein autfl 1.05e-08M*!, Resorufin fluor inactive, Rhodamine autofl inactive and A647 autofl 1.9e-09.
For C=C[C@H]1CN2CC[C@@H]1C[C@@H]2[C@@H](O)c1ccnc2ccc(OC)cc12 the results were A488 fluor inactive, Texas Red fluor inactive, Fluorescein autfl inconclusive, Resorufin fluor inactive, Rhodamine autofl inactive and A647 autofl 4.8e-08.
O=c1[nH]c(=O)n([C@@H]2C[C@H](O)[C@H](CO)O2)cc1I was read as A488 fluor inactive, Texas Red fluor inactive, Fluorescein autfl inconclusive, Resorufin fluor inactive, Rhodamine autofl inactive and A647 autofl 1.74e-08.
`Cc1cc(-c2ccco2)n2c(nc3ccccc32)c1C#N` gave A488 fluor inconclusive, Texas Red fluor inactive, Fluorescein autfl 5.98e-08M*, Resorufin fluor inactive, Rhodamine autofl inactive and A647 autofl 1e-09.
Screening COc1cccc(/C=C/c2ccncc2)c1OC returned A488 fluor inactive, Texas Red fluor inactive, Fluorescein autfl inactive, Resorufin fluor inactive, Rhodamine autofl inactive and A647 autofl 2.72e-08.
Screening CC(=O)[C@@H]1[C@H]2[C@@H](C(=O)[C@H]3OC[C@H]2O3)[C@@H]2C=Cc3ccccc3N12 returned A488 fluor inactive, Texas Red fluor inconclusive, Fluorescein autfl 1.09e-08M*, Resorufin fluor inactive, Rhodamine autofl inactive and A647 autofl 2.05e-08.
`Cc1cc2c(c(=O)o1)C1(C(=O)N(CC(=O)O)c3ccccc31)C(C#N)=C(N)O2` (centres undefined) gave A488 fluor inactive, Texas Red fluor inactive, Fluorescein autfl 1.28e-08M*, Resorufin fluor inactive, Rhodamine autofl inactive and A647 autofl 1.16e-08.
`NC1=CC(=O)c2cccc3cccc1c23` gave A488 fluor inconclusive, Texas Red fluor inactive, Fluorescein autfl 3.56e-08M*, Resorufin fluor inactive, Rhodamine autofl inactive and A647 autofl 2.59e-08.
Screening COc1ccc(NC(=O)C2Cc3ccccc3CN2C(=O)c2ccccc2)cn1 (centres undefined) returned A488 fluor inconclusive, Texas Red fluor inactive, Fluorescein autfl 5.91e-08M*, Resorufin fluor inactive, Rhodamine autofl inactive and A647 autofl 1e-09.
`CCOC(=O)N1CCN(c2ccc(Cl)c(Cl)c2)CC1` gave A488 fluor inactive, Texas Red fluor inactive, Fluorescein autfl inactive, Resorufin fluor inactive, Rhodamine autofl inactive and A647 autofl 2.4e-09.
`Nc1nc(Cn2nnc(-c3ccccc3F)n2)nc(N2CCOCC2)n1` gave A488 fluor inactive, Texas Red fluor inactive, Fluorescein autfl inactive, Resorufin fluor inactive, Rhodamine autofl inactive and A647 autofl 1.79e-08.
`O=C(c1ccco1)N1CCC2(CC1)CN(c1ccccn1)C2` gave A488 fluor inactive, Texas Red fluor inactive, Fluorescein autfl inconclusive, Resorufin fluor inactive, Rhodamine autofl inactive and A647 autofl 1.38e-08.
For COc1ccc(C(=O)N2CCC3(CC2)CN(c2ccccn2)C3)cc1 the results were A488 fluor inactive, Texas Red fluor inactive, Fluorescein autfl inactive, Resorufin fluor inactive, Rhodamine autofl inactive and A647 autofl 3.7e-09.
`O=C(O)c1ccc2c(c1)NC(=O)C(N1CCCC1)S2` (centres undefined) gave A488 fluor inactive, Texas Red fluor inactive, Fluorescein autfl 1.12e-08M*, Resorufin fluor inactive, Rhodamine autofl inactive and A647 autofl 4.14e-08.
Screening CCN(CC)c1nc2ccccc2nc1C(C#N)C(=O)NCCc1ccccc1 (centres undefined) returned A488 fluor inconclusive, Texas Red fluor inconclusive, Fluorescein autfl 1.13e-07M*, Resorufin fluor inactive, Rhodamine autofl inactive and A647 autofl 1.48e-08.
For COC(=O)c1ccc2c(c1)SC1=C(CCCC1=O)N2 the results were A488 fluor inconclusive, Texas Red fluor 2.13e-08M*, Fluorescein autfl 5.27e-08M*, Resorufin fluor 1.86e-08M*, Rhodamine autofl 2e-08M* and A647 autofl 6.82e-08.
CC(CS(=O)(=O)c1cccc2cccnc12)N1CCCCC1 (centres undefined) was read as A488 fluor inactive, Texas Red fluor inactive, Fluorescein autfl 1.61e-08M*, Resorufin fluor inactive, Rhodamine autofl inactive and A647 autofl 4.85e-08.
For Cc1cnc(CNc2ccnc(-c3cccc(NS(C)(=O)=O)c3)n2)cn1 the results were A488 fluor inactive, Texas Red fluor inconclusive, Fluorescein autfl inactive, Resorufin fluor inactive, Rhodamine autofl inactive and A647 autofl 2.9e-09.
`CCCn1c(=N)c(C(=O)NCc2ccc3c(c2)OCO3)cc2c(=O)n3cccc(C)c3nc21` gave A488 fluor inactive, Texas Red fluor inactive, Fluorescein autfl 1.4e-08M*, Resorufin fluor inactive, Rhodamine autofl inactive and A647 autofl 2.6e-09.
`CC1=CC(=O)c2ccccc2C1=O` gave A488 fluor inactive, Texas Red fluor inactive, Fluorescein autfl inconclusive, Resorufin fluor inactive, Rhodamine autofl inactive and A647 autofl 3.8e-08.
`O=c1c(-c2cccs2)nc2cnc(Nc3ccccc3)nc2n1C[C@H]1CCCO1` gave A488 fluor inconclusive, Texas Red fluor inactive, Fluorescein autfl 4.25e-08M*, Resorufin fluor inactive, Rhodamine autofl inactive and A647 autofl 3.52e-08.
`Cn1nc(-c2ccccc2)c2nc3ccccc3nc21` gave A488 fluor 2.73e-08M*, Texas Red fluor inactive, Fluorescein autfl 4.53e-07M*, Resorufin fluor inactive, Rhodamine autofl inactive and A647 autofl 3.58e-08.

High-throughput results deposited in PubChem by National Center for Advancing Translational Sciences (NCATS).
